These results are taken from PMC10668032, “Altered binding affinity of SIX1-Q177R correlates with enhanced WNT5A and WNT pathway effector expression in Wilms tumor”.

In all, about 33,000 sequences were measured (“e-score”: median about -0.05, highest 2% from about 0.38 on). The sample holds the highest values, similar sequences and a random draw of the others, so the mix is not that of the screen.

This experiment concerns the target T1, SIX1-Q177R homeodomain (human, UniProt Q15475 108-198, Q177R).
T1 sequence: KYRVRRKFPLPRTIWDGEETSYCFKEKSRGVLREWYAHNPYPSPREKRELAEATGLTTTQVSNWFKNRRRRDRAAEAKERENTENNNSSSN
Nature of the experiment: universal protein binding microarray; Universal all-10-mer PBM (8x60K, AMADID 030236), 300 nM GST-tagged protein, Alexa Fluor 488 anti-GST; buffer, salt, pH and temperature not stated (as in Berger); high values mean tight binding. The note with it: protein: ivt; tags: N-terminal GST; dsDNA, one strand shown. Put shortly: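 After in vitro transcription/translation, GST-tagged homeodomains were quantified against a recombinant GST standard curve by anti-GST western blot. They were then placed in duplicate at 300 nM final concentration on universal 'all 10-mer' protein binding microarrays of 8×60K format.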
As for GGGTAAAC, the binding signal was found to be 0.193 ± 0.00601 E-score. In the case of TACACACA it was 0.259 ± 0.0395 E-score. For ACACTCAC, the binding signal was determined as 0.39 ± 0.00873 E-score. To TCGTGTCA belongs 0.4434 ± 0.00419 E-score. As to ACCGAAGT, the binding signal was 0.167 ± 0.0104 E-score. In the case of CGGCACCA, the binding signal stood at 0.181 ± 0.0154 E-score. On to CACGCCTG, for which the binding signal worked out at 0.202 ± 0.0125 E-score. For GGAGTCAC, the binding signal is 0.3325 ± 0.00242 E-score. ACACGGCC: the binding signal was 0.3824 ± 0.0024 E-score. ACACGATC: the binding signal worked out at 0.385 ± 0.00771 E-score. To ATACACTC belongs 0.369 ± 0.0201 E-score; to CACCACCC, 0.3364 ± 0.00314 E-score; to GGGGGTCA, 0.313 ± 0.0364 E-score. In the case of ACGCCTCA, the binding signal is 0.165 ± 0.0291 E-score. To ACGCGGCG belongs 0.229 ± 0.0107 E-score; to ACCCTAGG, 0.1523 ± 0.00136 E-score; to AGACCCCA, 0.175 ± 0.0169 E-score.

As for AATCTGGT, the binding signal turned out to be 0.159 ± 0.0527 E-score. With ACCCCATC, the binding signal came out at 0.245 ± 0.00929 E-score. Take CCAACAAC: the binding signal came to 0.211 ± 0.0163 E-score. Regarding ACACGAAC, the binding signal turned out to be 0.3433 ± 0.00132 E-score. In the case of CGACCCCC it was 0.256 ± 0.0448 E-score; in that of CCTCCTAA, 0.197 ± 0.00216 E-score. In the case of AACTCCCG it was 0.181 ± 0.0506 E-score; in that of ATGACCCC, 0.318 ± 0.0237 E-score; in that of CCCGGATA, 0.164 ± 0.0511 E-score. To CCACACGG belongs 0.197 ± 0.0212 E-score.

Consider CTCGTGTA, for which the binding signal turned out to be 0.398 ± 0.00843 E-score. Regarding CGTATACA, the binding signal was 0.241 ± 0.0194 E-score. Take ATACGCGA: the binding signal was 0.151 ± 0.036 E-score.

Consider ACTACACG, for which the binding signal was found to be 0.4206 ± 0.00315 E-score. Take ACACGCGC: the binding signal was found to be 0.363 ± 0.0139 E-score. Turning to ACCATGAA, the binding signal worked out at 0.1618 ± 0.00147 E-score.

ACACAACA: the binding signal was determined as 0.268 ± 0.0457 E-score. In the case of ACTGGTGC it was 0.297 ± 0.00607 E-score; in that of ACATTCGG, 0.311 ± 0.0104 E-score.

For the sequence CACTTACG, the binding signal came out at 0.206 ± 0.0274 E-score. With CTACTCCC, the binding signal amounted to 0.228 ± 0.0226 E-score. For GCGTGTCC, the binding signal worked out at 0.412 ± 0.0188 E-score. For the sequence ACACTGAA, the binding signal amounted to 0.349 ± 0.00868 E-score. For ACTTGCAC, the binding signal came to 0.175 ± 0.00796 E-score. In the case of AACACCGT, the binding signal turned out to be 0.4669 ± 0.00366 E-score.

Consider AGGAACAC, for which the binding signal came to 0.394 ± 0.0134 E-score. In the case of AGTGTCCC it was 0.379 ± 0.0227 E-score; in that of ACACCGTG, 0.472 ± 0.00577 E-score. As for ACGTACAC, the binding signal came out at 0.436 ± 0.00504 E-score.

Regarding CAACCACG, the binding signal was found to be 0.155 ± 0.0108 E-score.

For the sequence AACCCCGC, the binding signal worked out at 0.194 ± 0.0341 E-score.

Take CACTACAG: the binding signal came out at 0.196 ± 0.0315 E-score.

CACCAATG: the binding signal is 0.222 ± 0.00267 E-score. In the case of CGTGTGTA it was 0.296 ± 0.0261 E-score; in that of CCCGTAGG, 0.178 ± 0.00511 E-score; in that of CACTCGAG, 0.172 ± 0.0369 E-score.

On to CCTGGGTA, for which the binding signal turned out to be 0.164 ± 0.00425 E-score. Turning to CACCTTGA, the binding signal was found to be 0.177 ± 0.00756 E-score. Regarding TAGTGTAA, the binding signal worked out at 0.408 ± 0.0318 E-score. With CGGGTATC, the binding signal was 0.374 ± 0.0147 E-score.

In the case of CCGTGTAC, the binding signal is 0.4382 ± 0.00199 E-score.

Regarding GGATACTA, the binding signal was found to be 0.152 ± 0.0189 E-score. CTCGGCAC: the binding signal came to 0.194 ± 0.0445 E-score. In the case of CACGCGTA it was 0.184 ± 0.0106 E-score; in that of CACGGCCC, 0.215 ± 0.0365 E-score. On to CCCCCCCG, for which the binding signal came to 0.218 ± 0.0264 E-score. As to GCGTCCTA, the binding signal was 0.168 ± 0.0119 E-score. To TCGGTACA belongs 0.219 ± 0.0249 E-score; to CTCGGACA, 0.171 ± 0.0363 E-score; to CGTGTATA, 0.367 ± 0.0156 E-score. Take CGGTGCTC: the binding signal was 0.218 ± 0.0427 E-score. Take ACGCGGTG: the binding signal was found to be 0.334 ± 0.012 E-score. As to CGTTACAC, the binding signal was determined as 0.424 ± 0.0188 E-score.

In the case of CACGACCA, the binding signal came to 0.227 ± 0.0193 E-score. Take AACACTCC: the binding signal is 0.379 ± 0.0156 E-score. As for GCGGTCGA, the binding signal amounted to 0.152 ± 0.00747 E-score. To AAGCACAC belongs 0.276 ± 0.0054 E-score; to ACACCCCG, 0.466 ± 0.00875 E-score; to AAACACCG, 0.4654 ± 0.00275 E-score. On to AGGTACTC, for which the binding signal came to 0.166 ± 0.0232 E-score. In the case of GATAACAC it was 0.4333 ± 0.00385 E-score. Take AGCGAGTG: the binding signal was 0.268 ± 0.0193 E-score. On to AGCTACAC, for which the binding signal worked out at 0.435 ± 0.00848 E-score. To ACCTCCCA belongs 0.191 ± 0.00743 E-score; to ACCCCACT, 0.207 ± 0.00426 E-score. To CCTTATAA belongs 0.179 ± 0.0218 E-score; to AGGAGGTG, 0.2857 ± 0.000318 E-score. For TAGTGTGA, the binding signal came out at 0.258 ± 0.0135 E-score. Consider TCAATACA, for which the binding signal was determined as 0.212 ± 0.0334 E-score.
